# Results filed as inconclusive are left out. Entries that show only a call come without a potency. Calls of active or inactive are those of the source. Unless noted, the call rests on the fitted dose curve; in most records, active means well fitted curve in the direction sought with a large enough effect; inconclusive means small, poorly fitted or top-dose-only effect, or another doubt; inactive means no such curve, though single readings can be large; an effect the other way counts as inactive or inconclusive.
# Experiments:
# [1] = target: Peroxisome proliferator-activated receptor delta (Homo sapiens) (UniProt Q03181); assay: qHTS assay for small molecule agonists of peroxisome proliferator-activated receptor delta signaling (AID 588534; calls by dose curve)
# Outline: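 Agonist-mode qHTS; reporter cells, 5 hrs 37 C pre-incubation; compound titration, 18 hrs 37 C; CCF4 dye, 2 hrs RT; fluorescence read. EC50/efficacy via Hill fit.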
# [2] = target: Nuclear receptor ROR-gamma (Homo sapiens) (UniProt P51449); assay: qHTS assay for small molecule antagonists of the retinoid-related orphan receptor gamma (ROR-gamma) signaling pathway (AID 651802);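 further: CHO cells with doxycycline-induced ROR-gamma expression; series mostly up to about 92 µM; nearly all actives have a fitted effect of over 60% in size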
# Outline: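 Steps: cells dispensed; compound or DMSO transferred by pin tool; doxycycline added to induce the ROR response element-driven luciferase; plates held 16hr at 37C; ONE-Glo added and luminescence measured.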
# [3] = target: Peroxisome proliferator-activated receptor gamma (Homo sapiens) (UniProt P37231); assay: qHTS assay for small molecule agonists of peroxisome proliferator-activated receptor gamma signaling (AID 588536; active means well fitted curve in the direction sought with a large enough effect in the signal ratio, with a control signal flat, not every such curve was filed as active; the % refers to the signal ratio)
# Outline: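 Cells were plated and held 6–6.5 h at 37 C, then compounds were added as a titration series. After a further 16 h, CCF4 dye was loaded for 2 h at room temperature and emission at 460/530 nm recorded.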
# [4] = target: Peroxisome proliferator-activated receptor gamma (Homo sapiens) (UniProt P37231); assay: qHTS assay for small molecule antagonists of peroxisome proliferator-activated receptor gamma signaling (AID 588537; active means well fitted inhibition curve with a large enough effect in the signal ratio, with a control signal flat, not every such curve was filed as active; the % refers to the signal ratio; further: potency means the concentration at half of the fitted maximal effect)
# Outline: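 Compounds are tested as concentration series for inhibition of rosiglitazone-driven (50 nM) reporter expression in GeneBLAzer PPAR-gamma-UAS-bla HEK293 cells. After 16 h at 37 C, CCF4 substrate is added for 2 h at room temperature and blue/green fluorescence is measured.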
# [5] = qHTS assay for small molecule agonists of retinoid X receptor alpha signaling (AID 588544; calls by dose curve); settings: HEK293T RXRa-UAS-bla, beta-lactamase reporter, 18 h; 530 nm emission
# [6] = target: Retinoic acid receptor RXR-alpha (Homo sapiens) (UniProt P19793); assay: as above
# [7] = target: Thyroid hormone receptor beta (Homo sapiens) (UniProt P10828); assay: qHTS assay for small molecule agonists of thyroid hormone receptor beta signaling (AID 588545; calls by dose curve)
# Outline: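 Cells (2500/well) were seeded, incubated 4 hrs at 37 C, dosed with a compound series, incubated 18 hrs, loaded with CCF4 dye for 2 hrs at RT, then read for fluorescence. Data were scaled between DMSO (0%) and 10 nM T3 (100%).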
# [8] = qHTS assay for small molecule antagonists of retinoid X receptor alpha signaling (AID 588546; active means well fitted inhibition curve with a large enough effect in the signal ratio, with a control signal flat, not every such curve was filed as active; the % refers to the signal ratio;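 further: cells stimulated with 9-cis-retinoic acid as agonist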); settings: HEK293T RXRa-UAS-bla, beta-lactamase ratio, antagonist mode; measured here: W530 green channel, cytotoxicity proxy
# Outline: (§1)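 Beta-lactamase reporter inhibition, read as CCF4 fluorescence ratio (ex 405, em 460/530 nm) after 2 h at RT. HEK293T UAS-bla cells, 2500/well, were stimulated with 9-cis-RA at 500 or 100 nM final alongside test compound for 18 h at 37 C.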
# [9] = target: Retinoic acid receptor RXR-alpha (Homo sapiens) (UniProt P19793); assay: as above; settings: HEK293T RXRa-UAS-bla, beta-lactamase ratio, antagonist mode
# Outline: as §1
# [10] = target: Thyroid hormone receptor beta (Homo sapiens) (UniProt P10828); assay: qHTS assay for small molecule antagonists of thyroid hormone receptor beta signaling (AID 588547; active means well fitted inhibition curve with a large enough effect in the signal ratio, with a control signal flat, not every such curve was filed as active; the % refers to the signal ratio;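 further: cells stimulated with 0.4 nM T3 agonist during compound exposure; series mostly up to about 77 µM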); settings: TR-UAS-bla HEK293, beta-lactamase ratio, antagonist mode, 18 h
# Outline: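 TR-UAS-bla GripTite HEK293 cells in 2% charcoal/dextran FBS medium were preincubated 4 h at 37 C, given compound (0.59 nM to 92 uM) plus 0.4 nM T3 (final) for 18 h, then CCF4 for 2 h at RT; Hill fit gave IC50.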
# [11] = qHTS assay for small molecule activators of the p53 signaling pathway (AID 651743; active means well fitted activation curve with a large enough effect in the signal ratio, not every such curve was filed as active; the % refers to the signal ratio; further: series mostly up to about 92 µM); settings: HCT-116 p53RE-bla, beta-lactamase FRET ratio, 16 h; activation: stronger effect = higher value
# Outline: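 Agonist-mode quantitative HTS in HCT-116 cells carrying a p53-response-element beta-lactamase reporter; 16 h compound treatment at 37 C, then FRET substrate loading for 2 h at room temperature and fluorescence read.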
# [12] = qHTS assay for small molecule activators of the nuclear factor-kappa B (NF-kB) signaling pathway (AID 651749; active means well fitted activation curve with a large enough effect in the signal ratio; the % refers to the signal ratio; further: series mostly up to about 77 µM); settings: NF-kB-bla ME-180 cells, beta-lactamase FRET ratio, 16 h; activation: stronger effect = higher value
# Outline: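 Human ME-180 cervical cells with an NF-kB-bla construct; compounds added via 23 nL pin transfer, DMSO as vehicle; incubation 16 hr. Reporter activity measured by FRET disruption.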
# [13] = qHTS assay for environmental chemicals that activate the Aryl hydrocarbon Receptor (AhR) signaling pathway (AID 651777); settings: 1A2-DRE human hepatoma cells, luciferase, 24 h; activation: stronger effect = higher value; further: nearly all actives have a fitted effect of over 15% in size; further: potency means the concentration at half of the fitted maximal effect
# Outline: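 Stable CYP1A2 promoter/DRE-luciferase human hepatoma line treated 24 hr; One-Glo luminescence, 30 min RT.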
# [14] = target: Peroxisome proliferator-activated receptor alpha (Homo sapiens) (UniProt Q07869); assay: qHTS assay for small molecule agonists of the peroxisome proliferator-activated receptor alpha (PPARalpha) signaling pathway (AID 651778); settings: PathHunter PPARalpha complementation, chemiluminescence, 6 h; max response: stronger effect = higher value
# Outline: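 Cells plated at 2,000/well and held overnight at 37 C, 5% CO2, then compound added by pin tool for 6 hr; after PathHunter detection reagent and 60 min at room temperature, chemiluminescence from enzyme complementation was read.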
# [15] = qHTS assay for small molecule agonists of the antioxidant response element (ARE) signaling pathway measured by Nrf2-dependant transcriptional activity - cell viability counter screen (AID 720653; active means well fitted curve in the direction sought with a large enough effect in the repeat runs; an effect the other way counts as inactive or inconclusive); settings: ARE-bla HepG2 viability, CellTiter-Glo ATP luminescence, 16 h; max response: stronger effect = lower value
# Outline: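 ARE-bla HepG2 cells (2,000/well) rested 5 hrs at 37C/5% CO2, then exposed to compounds in DMSO for 16 hrs. Viability was read in the same wells as intracellular ATP by luminescence, 30 min at room temperature after reagent addition.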
# [16] = qHTS assay for cell viability of HEK293 cells (AID 743288); settings: ATP luminescence (CellTiter-Glo), 18 h; max response: stronger effect = lower value; further: nearly all actives have a fitted effect of over 50% in size
# Outline: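 Quantitative high-throughput screen: compounds were pinned onto parental HEK293 cells (2,000 per well) after a minimum 5 h settling at 37 C, incubated 18 h at 37 C, and intracellular ATP measured by luciferase luminescence.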
# [17] = qHTS assay for cell viability of the p53RE-bla HCT-116 cell line (AID 743292); further: nearly all actives have a fitted effect of over 55% in size
# Outline: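 Readout: CellTiter-Glo luminescence after 30 min RT. Treatment: compounds in DMSO, 16 h, 37 C. Cells: CellSensor p53RE-bla HCT-116, 4,000/well, preincubated 5 h.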
# [18] = qHTS for Inhibitors of the vitamin D receptor (VDR): Hit Validation using a Texas Red Assay (AID 602201)
# Outline: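 Fluorescence polarization (Ex 595/Em 615 nm) of Texas Red (7 nM) with 1.5 uM VDR-LBD and LG19078 (final concentrations). Compounds were incubated for 2 hours at room temperature.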
# [19] = target: Alpha-galactosidase (Coffea arabica) (UniProt Q42656); assay: Counterscreen for Glucocerebrosidase Inhibitors: qHTS Assay for Coffee Bean alpha-Galactosidase at pH 4.5 (AID 957); further: series mostly up to about 77 µM
# Outline: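 Enzyme is added first (2 nM final), then compounds titrated from 0.7 nM to 77 uM, then 80 uM 4-methylumbelliferyl alpha-D-galactopyranoside; after 20 min at room temperature a pH 10 NaOH/glycine stop precedes fluorescence reading at 365/440 nm.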
# [20] = target: Alpha-galactosidase (Coffea arabica) (UniProt Q42656); assay: Counterscreen for Glucocerebrosidase Inhibitors: qHTS Assay for Coffee Bean alpha-Galactosidase at pH 5.9 (AID 998)
# Outline: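 In 50 mM citric acid pH 5.9 with 0.005% Tween-20, coffee bean enzyme hydrolyses 80 uM 4-MU alpha-D-galactopyranoside over 20 min at RT. Activity is normalized to controls; AC50 comes from Hill-modelled concentration-response data.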
# Sequence of Nuclear receptor ROR-gamma (Homo sapiens) (P51449 whole entry, looked up): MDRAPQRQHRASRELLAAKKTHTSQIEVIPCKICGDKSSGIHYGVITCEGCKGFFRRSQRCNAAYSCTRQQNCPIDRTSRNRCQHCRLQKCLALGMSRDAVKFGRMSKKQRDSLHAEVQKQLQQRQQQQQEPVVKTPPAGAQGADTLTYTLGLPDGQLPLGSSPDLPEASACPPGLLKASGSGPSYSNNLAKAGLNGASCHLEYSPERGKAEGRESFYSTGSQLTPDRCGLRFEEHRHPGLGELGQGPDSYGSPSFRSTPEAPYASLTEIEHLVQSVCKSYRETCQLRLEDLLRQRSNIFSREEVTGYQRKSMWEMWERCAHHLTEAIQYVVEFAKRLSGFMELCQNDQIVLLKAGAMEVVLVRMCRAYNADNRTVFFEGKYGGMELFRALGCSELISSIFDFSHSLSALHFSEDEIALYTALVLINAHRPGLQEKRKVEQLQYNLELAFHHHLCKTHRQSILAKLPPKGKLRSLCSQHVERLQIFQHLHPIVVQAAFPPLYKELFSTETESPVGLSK
# Sequence of Peroxisome proliferator-activated receptor delta (Homo sapiens) (Q03181 whole entry, looked up): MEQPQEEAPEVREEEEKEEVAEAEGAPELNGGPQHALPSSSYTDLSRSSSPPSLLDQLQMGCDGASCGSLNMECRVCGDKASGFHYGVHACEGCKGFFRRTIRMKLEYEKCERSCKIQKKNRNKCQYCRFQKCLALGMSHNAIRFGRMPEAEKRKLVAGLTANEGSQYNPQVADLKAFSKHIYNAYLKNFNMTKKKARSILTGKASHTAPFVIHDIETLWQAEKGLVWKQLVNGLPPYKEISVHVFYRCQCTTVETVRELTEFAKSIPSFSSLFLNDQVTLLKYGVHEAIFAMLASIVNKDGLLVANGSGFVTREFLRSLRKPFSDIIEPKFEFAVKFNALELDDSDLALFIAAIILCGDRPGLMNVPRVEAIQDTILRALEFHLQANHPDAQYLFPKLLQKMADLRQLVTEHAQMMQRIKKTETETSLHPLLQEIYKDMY
# Sequence of Alpha-galactosidase (Coffea arabica) (Q42656 whole entry, looked up): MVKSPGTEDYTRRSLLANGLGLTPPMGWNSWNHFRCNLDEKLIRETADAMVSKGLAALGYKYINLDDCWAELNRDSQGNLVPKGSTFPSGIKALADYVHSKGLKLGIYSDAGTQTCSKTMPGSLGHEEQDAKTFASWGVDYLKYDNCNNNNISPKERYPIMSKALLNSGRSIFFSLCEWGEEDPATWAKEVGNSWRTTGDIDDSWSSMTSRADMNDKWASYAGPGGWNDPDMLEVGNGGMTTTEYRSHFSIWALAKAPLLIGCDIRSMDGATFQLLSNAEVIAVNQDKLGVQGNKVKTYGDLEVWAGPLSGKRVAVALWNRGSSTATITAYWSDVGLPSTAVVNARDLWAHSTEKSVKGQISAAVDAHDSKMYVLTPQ
# Sequence of Thyroid hormone receptor beta (Homo sapiens) (P10828 whole entry, looked up): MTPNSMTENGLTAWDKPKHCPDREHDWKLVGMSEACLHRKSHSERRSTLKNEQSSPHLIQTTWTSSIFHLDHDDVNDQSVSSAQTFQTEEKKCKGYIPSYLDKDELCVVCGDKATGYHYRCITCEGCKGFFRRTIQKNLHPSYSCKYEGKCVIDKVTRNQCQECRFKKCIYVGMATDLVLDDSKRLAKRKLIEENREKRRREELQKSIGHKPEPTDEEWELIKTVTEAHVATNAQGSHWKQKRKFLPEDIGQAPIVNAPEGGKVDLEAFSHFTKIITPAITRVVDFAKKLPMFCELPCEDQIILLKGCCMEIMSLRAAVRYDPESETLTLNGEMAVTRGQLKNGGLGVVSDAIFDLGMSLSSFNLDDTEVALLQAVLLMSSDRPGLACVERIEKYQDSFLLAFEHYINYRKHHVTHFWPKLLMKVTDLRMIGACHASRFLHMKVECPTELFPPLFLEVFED
# Sequence of Peroxisome proliferator-activated receptor gamma (Homo sapiens) (P37231 whole entry, looked up): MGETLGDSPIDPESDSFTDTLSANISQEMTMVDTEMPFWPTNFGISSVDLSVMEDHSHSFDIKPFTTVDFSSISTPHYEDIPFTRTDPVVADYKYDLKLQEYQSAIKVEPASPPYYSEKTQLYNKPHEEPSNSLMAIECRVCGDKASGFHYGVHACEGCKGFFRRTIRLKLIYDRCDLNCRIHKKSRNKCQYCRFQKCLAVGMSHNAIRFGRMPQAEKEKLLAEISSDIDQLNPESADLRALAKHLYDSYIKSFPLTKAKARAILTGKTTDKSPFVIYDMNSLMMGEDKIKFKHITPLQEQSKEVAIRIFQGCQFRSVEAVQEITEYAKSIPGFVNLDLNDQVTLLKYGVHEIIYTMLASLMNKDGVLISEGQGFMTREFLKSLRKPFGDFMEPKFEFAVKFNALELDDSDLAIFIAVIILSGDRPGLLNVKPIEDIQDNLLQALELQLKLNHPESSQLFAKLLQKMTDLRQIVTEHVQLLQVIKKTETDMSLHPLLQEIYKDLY
# Sequence of Retinoic acid receptor RXR-alpha (Homo sapiens) (P19793 whole entry, looked up): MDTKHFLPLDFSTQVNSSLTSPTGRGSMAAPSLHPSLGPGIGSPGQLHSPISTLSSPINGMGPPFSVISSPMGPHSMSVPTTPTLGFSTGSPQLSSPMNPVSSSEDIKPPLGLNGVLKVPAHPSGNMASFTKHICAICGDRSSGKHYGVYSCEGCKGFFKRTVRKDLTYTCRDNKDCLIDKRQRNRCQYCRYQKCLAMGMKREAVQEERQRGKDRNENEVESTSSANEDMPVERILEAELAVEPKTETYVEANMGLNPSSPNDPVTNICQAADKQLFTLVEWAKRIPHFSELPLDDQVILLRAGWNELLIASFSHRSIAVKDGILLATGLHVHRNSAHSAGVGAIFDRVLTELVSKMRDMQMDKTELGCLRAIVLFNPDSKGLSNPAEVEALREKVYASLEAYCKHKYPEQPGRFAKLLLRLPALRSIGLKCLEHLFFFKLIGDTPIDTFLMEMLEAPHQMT
# Sequence of Peroxisome proliferator-activated receptor alpha (Homo sapiens) (Q07869 whole entry, looked up): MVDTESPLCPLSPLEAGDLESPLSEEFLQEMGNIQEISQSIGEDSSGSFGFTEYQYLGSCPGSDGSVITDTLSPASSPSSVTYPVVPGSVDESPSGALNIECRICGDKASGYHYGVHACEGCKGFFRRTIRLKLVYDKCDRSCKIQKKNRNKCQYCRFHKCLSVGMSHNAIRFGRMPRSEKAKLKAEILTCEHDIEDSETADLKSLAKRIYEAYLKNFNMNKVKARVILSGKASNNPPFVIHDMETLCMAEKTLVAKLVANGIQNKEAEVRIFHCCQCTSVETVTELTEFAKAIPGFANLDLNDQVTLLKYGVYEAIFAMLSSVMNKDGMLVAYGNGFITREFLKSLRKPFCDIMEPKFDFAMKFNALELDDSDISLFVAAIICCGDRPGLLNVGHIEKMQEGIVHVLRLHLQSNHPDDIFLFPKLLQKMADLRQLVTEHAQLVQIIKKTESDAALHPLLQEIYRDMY
smiles,measurement,setting,value
O=NO,outcome,[1],inactive
same,Potency,[2],inactive
CC(C)NC(=O)N1CC(=O)N(c2cc(Cl)cc(Cl)c2)C1=O,Potency,[3],inactive
same,Potency,[4],44.7 µM (active)
same,max response,[5],21.2%
same,Potency,[6],inactive
same,Potency,[7],inactive
same,max response,[8],11.6%
same,max response,[9],-6.64% (inactive)
same,activity change % (negative = inhibition),[10],4.77% (inactive)
same,activation,[11],-1.23% (inactive)
same,activation,[12],-3.11% (inactive)
same,activation,[13],14.5% (inactive)
same,max response,[14],0.394% (inactive)
same,max response,[15],1.07% (inactive)
same,max response,[16],-6.95% (inactive)
same,Potency,[17],inactive
COC(=O)COc1ccc(/C=C2\C(=O)NC(=S)N(c3ccc(C)cc3)C2=O)cc1OC,Potency,[18],inactive
O=C1NC(=O)C(=Cc2ccc(-c3cc(Cl)ccc3[N+](=O)[O-])o2)C(=O)N1,Potency,[18],inactive
c1c[nH]cn1,outcome,[1],inactive
same,Potency,[2],inactive
O=C(Nc1ccccc1)c1ccccc1O,outcome,[1],inactive
same,Potency,[13],44.7 µM (active)
c1cnc2c(c1)ccc1cccnc12,outcome,[19],inactive
same,outcome,[20],inactive
same,outcome,[1],inactive

# Source: PubChem BioAssay (NCATS)
